Experimental data from PubChem BioAssay (NCI).
About 83,000 compounds went through this panel and 20% of them were active in at least one assay; those are over-represented in the sample as a whole.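 Negative percent growth values reflect cell death: -40 means 40% of the cells present at the start died, and -100 means all died.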 Values without a mark were called inactive. Active and inactive are the calls of the source. How the source made its calls: active means growth percent below 10; inactive means the rest.

Columns and labels:
Test in all cases: NCI-60 one-dose screen, 48 h (100 = growth as untreated, 0 = no growth, -100 = all killed)
Details in all cases: 10 µM unless noted
SN12C renal = system: SN12C renal
UO-31 renal = system: UO-31 renal
TK-10 renal = system: TK-10 renal
ACHN renal = system: ACHN renal
CAKI-1 renal = system: CAKI-1 renal
A498 renal = system: A498 renal
CCRF-CEM leukemia = system: CCRF-CEM leukemia
MOLT-4 leukemia = system: MOLT-4 leukemia
SR leukemia = system: SR leukemia
RPMI-8226 leukemia = system: RPMI-8226 leukemia
OVCAR-8 ovarian = system: OVCAR-8 ovarian
OVCAR-5 ovarian = system: OVCAR-5 ovarian
OVCAR-4 ovarian = system: OVCAR-4 ovarian
SK-OV-3 ovarian = system: SK-OV-3 ovarian
IGROV1 ovarian = system: IGROV1 ovarian
OVCAR-3 ovarian = system: OVCAR-3 ovarian
NCI/ADR-RES ovarian = system: NCI/ADR-RES ovarian
EKVX NSCLC = system: EKVX NSCLC
HS 578T breast = system: HS 578T breast

SMILES | growth (SN12C renal) | growth (UO-31 renal) | growth (TK-10 renal) | growth (ACHN renal) | growth (CAKI-1 renal) | growth (A498 renal) | growth (CCRF-CEM leukemia) | growth (MOLT-4 leukemia) | growth (SR leukemia) | growth (RPMI-8226 leukemia) | growth (OVCAR-8 ovarian) | growth (OVCAR-5 ovarian) | growth (OVCAR-4 ovarian) | growth (SK-OV-3 ovarian) | growth (IGROV1 ovarian) | growth (OVCAR-3 ovarian) | growth (NCI/ADR-RES ovarian) | growth (EKVX NSCLC) | growth (HS 578T breast)
O=Cc1ccc(Cl)c(Cl)c1 | 110% | 80.1% | 98% | 103% | 111% | 83.3% | 97.8% | 106% | 98% | 105% | 101% | 99.8% | 95.8% | 112% | 83.7% | 116% | 95.4% |  | 
O=c1[nH]c(=O)c2cc(Cl)cc(Cl)c2[nH]1 | 91% | 75.3% | 97.6% | 103% | 92% | 121% | 99.6% | 95.7% | 94.3% |  | 101% | 116% | 101% | 118% | 90.6% | 126% | 131% | 92.7% | 
Cc1ccc(S(=O)(=O)CCCl)cc1 |  | 74.2% | 97.4% | 98.2% | 117% | 95.2% | 101% | 95.5% | 90% | 101% | 101% | 101% | 107% | 124% | 123% | 131% | 105% |  | 102%
S=c1nc(-c2ccccn2)c(-c2ccccn2)n[nH]1 | 118% | 81.1% | 98.6% | 109% | 110% | 119% | 97.2% | 87.7% |  | 112% | 103% | 111% | 108% | 112% | 103% | 107% | 102% |  | 105%
CCOc1ccccc1NC(=O)CCl | 94.5% | 116% | 94.5% | 108% | 95.6% | 113% | 63.5% | 70.2% | 74.8% | 88.8% | 86.9% | 124% | 45.9% | 109% | -12% (active) | 95.4% | 106% |  | 94.9%
NC(=S)N/N=C/c1ccc(Cl)cc1 | 128% |  | 106% | 108% |  | 99.5% |  | 88.4% | 97.1% | 97.8% | 92.9% | 108% | 97.3% | 118% | 107% | 116% | 100% |  | 112%
COc1nc(Nc2cccc(C(F)(F)F)c2)nc(OC)n1 | 102% | 84.3% | 111% | 110% | 103% | 85.3% | 95.5% | 86.4% | 95% | 94.7% | 96% | 116% | 105% | 97.9% | 93.1% | 103% | 104% |  | 98.6%
C=CCC(OC(C)=O)c1ccc(OC)c(OC)c1 (stereo unspecified) |  |  | 102% | 99% | 92.3% | 110% | 100% | -29% (active) | 35.3% | 97.1% | 96.7% | 113% | 118% | 126% | 96.6% | 111% | 116% | 107% | 
Cc1ccc(OC(=O)c2ccccc2)cc1 | 109% | 97.2% | 98.1% | 117% | 114% |  | 108% | 104% | 102% | 113% | 101% | 100% | 114% | 107% | 132% | 115% | 113% |  | 141%
Oc1ccc(N=Cc2ccc(OCc3ccccc3)cc2)cc1 | 101% | 79.9% | 99.3% | 99.7% | 98.1% | 75.8% | 82.4% | 97.1% | 97.4% | 96.7% | 96.3% | 111% | 95.2% | 112% | 108% | 103% | 95.6% |  | 
N#CC1(O)CCCCC1 | 110% | 85.6% | 102% | 106% | 92.5% | 87.9% |  | 102% | 91.6% | 105% | 94.3% | 98.2% |  | 93.6% | 101% | 104% | 94% | 101% | 
C[n+]1cc2cc3c(cc2c2ccccc21)OCO3 |  | 72% | 92.8% | 106% | 102% | 72.8% | 57.5% | 12.4% | 15.6% | 40.3% | 77.9% | 74% | 52.3% | 46% | 84.1% | 51.5% | 106% |  | 
Cc1cc(CO)c(O)c(CO)c1 | 111% | 90.9% | 97.1% | 103% | 96.8% | 95.5% |  | 21.4% | 77.8% | 91% | 105% | 101% | 122% | 106% | 108% | 113% | 96.1% | 106% | 
O=C1NCC2CCCC1C2 (stereo unspecified) | 101% | 92.7% | 101% | 111% |  | 133% | 104% | 103% | 110% | 118% | 99.3% | 107% | 103% | 110% | 107% | 114% | 106% | 118% | 
CC(=O)NCNC(C)=O | 109% | 105% | 115% | 100% | 102% | 113% | 93.3% | 87.9% | 85.3% | 97% | 98% | 105% |  | 113% | 113% | 120% | 111% |  | 111%
Cc1cc(NC(=O)c2ccccc2)c(Cl)cc1N | 100% | 86.6% | 141% | 98.8% |  |  | 47.9% |  |  |  | 95.9% | 103% | 97.5% | 107% | 33.3% | 119% | 102% | 107% | 
Clc1ccc(-c2noc(/C=C\c3ccccc3)n2)cc1 | 105% | 83.5% | 115% | 98.3% | 96.1% | 93.7% | 92.3% | 98.4% | 97.8% | 110% | 98.7% | 99.6% | 102% | 95.1% | 96.3% | 102% | 108% |  | 119%
CC(C)c1ccccc1NC(=O)N1CCC(C(C)C)CC1 |  | 85.6% | 127% |  | 92.3% | 99.3% | 101% | 90.8% | 92.4% | 105% | 105% | 117% |  | 105% | 106% | 113% | 111% |  | 102%
CCOC(=O)CO | 104% | 72.8% | 109% | 109% | 96.5% | 97% | 102% | 86.4% | 95% |  | 109% | 105% | 111% | 109% | 105% | 125% | 109% | 95.6% | 109%
C#CCSc1nnnn1-c1ccccc1 |  | 91.1% | 80.4% | 70.2% | 78.5% | 40% | 83.9% | 87.9% | 86.9% |  | 80.9% | 92% | 92.6% | 104% | 92.8% | 79.1% | 86.7% |  | 
